Screening data deposited in PubChem by National Center for Advancing Translational Sciences (NCATS).
HT1080 IDH1KD tx = toxicity to HT-1080 IDH1 knockdown cells (counter line); HT-1080 IDH1 knockdown viability, ATP luminescence, 48 h; Potency, µM (top dose mostly 46.1 µM), without a hit: at the top dose activity, negative = toxicity, hits mostly cytotoxic; 2% of 360,000 active; AID 686971;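 further: 0% = DMSO wells and -100% = cell-free medium wells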
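Viability of IDH1-knockdown HT-1080 fibrosarcoma cells was assessed by CellTiter-Glo after 48 h at 37 °C with titrated compound; concentration-effect curves were classified by fit quality and response size.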
KB-V1 MDR tox = kills drug-selected multidrug resistant KB-V1 cells; KB-V1 MDR cells viability, CellTiter-Glo, 72 h; Potency, µM (titrated, usually from 46.1 µM), hits mostly cytotoxic; 3.4% of 400,000 active; AID 1347076; further: on the % scale 0 is the no-effect control and ±100 the full control effect; nearly all actives have a fitted effect of over 60% in size
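In this primary screen, KB-V1 cells overexpressing P-gp are incubated with library compounds (lowest to highest concentration) for 72 h at 37 degrees C before a luminescent ATP viability read.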
MCF10A rereplic = DNA re-replication induction in MCF 10a cells. MCF 10A DNA re-replication, Hoechst nuclear intensity, 48 h. Potency, µM (series often up to 46.1 µM), without a hit: top-dose activity, positive = re-replication, usual class: activators. 2.9% of 350,000 active. AID 624296; further: % of control where 0% means no effect; nearly all actives have a fitted effect of over 50% in size
SW480 rereplic = inducers of DNA re-replication in SW480 colon cancer cells. 1.8% of 340,000 active. Potency, µM (top dose mostly 46.1 µM), without a hit: top-dose re-replication activation, usual class: activators. AID 624297. SW480 DNA re-replication, Hoechst DNA content imaging, 48 h; further: % of control where 0% means no effect; nearly all actives have a fitted effect of over 55% in size
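Image-based read-out: total Hoechst fluorescence of nuclei (405 nm excitation, 500-530 nm emission), with hits raising the fraction of high-intensity nuclei. SW480 colon cells incubated 48 hr with compounds at 37 C.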
KB-3-1 cytotox = kills parental KB-3-1 adenocarcinoma cells; Potency, µM (top dose mostly 46.1 µM), usual class: cytotoxic; 1.4% of 400,000 active; KB-3-1 viability, CellTiter-Glo ATP luminescence, 72 h; further: on the % scale 0 is the no-effect control and ±100 the full control effect; nearly all actives have a fitted effect of over 60% in size
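Cells are dispensed, compounds pinned in, plates held at 37 °C for 72 h, then CellTiter-Glo is added and luminescence read after 10 minutes. Cell line: parental KB-3-1 in phenol-red-free DMEM, 10% FBS.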
HT1080-NT tox = kills 2HG-producing HT-1080-NT fibrosarcoma cells | 1.6% of 360,000 active | HT-1080-NT fibrosarcoma viability, CellTiter-Glo ATP luminescence, 48 h | Potency, µM (highest dose often 46.1 µM), for inactives: at the highest dose activity, negative = less viability, hits mostly cytotoxic;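 further: NT is the 2HG producing partner of a matched IDH1 knockdown line; 0% = DMSO-treated cells and -100% = media-only wells without cells; nearly all actives have a fitted effect of over 55% in size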
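Luminescent CellTiter-Glo readout after 48 hours of compound exposure at 37 degrees C defined viability of HT-1080-NT cells. Activity was normalized to DMSO wells and cell-free media wells; concentration-response curves were fitted and assigned curve classes.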
* hit, by the source's call; i = inactive; ? = inconclusive; . = not tested or not shown; ! = not confirmed by another sample; [ ] = another dose, or the depositor's remark. Shown are actives, neighbours in structure and some others; about 7.9% of the full set was active somewhere. The call rests on the fitted dose curve; in most records, active means well fitted curve in the direction sought with a large enough effect; inconclusive means small, poorly fitted or top-dose-only effect, or another doubt; inactive means no such curve, though single readings can be large; an effect the other way counts as inactive or inconclusive. Potency means the concentration at half of the fitted maximal effect.

SMILES	HT1080 IDH1KD tx	KB-V1 MDR tox	MCF10A rereplic	SW480 rereplic	KB-3-1 cytotox	HT1080-NT tox
Cc1cccc(OCC(=O)NC(=S)Nc2ccccc2N2CCOCC2)c1C	-2.6%	i	0.1%	7.1%	i	-2.1%
CC/C(C)=N/NC(=O)c1[nH]c2ccc(C)cc2c1-c1ccccc1	?	i	11.6µM*	?	i	?
C=CCn1c(C(CCCC)CC(O)COCCC)n[nH]c1=S (configuration not stated)	-2.3%	?	-4.4%	-13.8%	?	5.1%
Cc1ccc(C(=O)c2oc3ccccc3c2NC(=O)Cc2coc3ccc(C)cc23)cc1	.	i	.	.	i	.
CC(C)OC(=O)CC(=O)CSc1nc2c(c(-c3cccs3)c1C#N)CCC2	-0.8%	i	20.6µM*	17.1%	i	-4.3%
CN(C)CCCN1c2ccccc2Sc2ccccc21	?	?	27.3%	?	i	?
Cc1ccc(-c2noc(-c3ccc(N4CCCC4)c([N+](=O)[O-])c3)n2)cc1	.	i	.	.	i	.
COc1ccc(NC(=O)COC(=O)CCSc2ccccc2)cc1	-0.3%	.	6.2%	2.4%	.	0.0%
O=C1c2cccc3c([N+](=O)[O-])ccc(c23)C(=O)N1c1nccs1	2.24µM*	?	7.31µM*	7.31µM*	?	8.91µM*
Cc1cc(C)cc(C(=O)Nc2cc(C(F)(F)F)ccc2N2CCN(c3ccccc3)CC2)c1	.	i	.	.	i	.
Cc1ccc2cc(C#N)c(N3CCCN(C(=S)NCCCN(C)C)CC3)nc2c1	20.6µM*	i	3.66µM*	23.1µM*	?	20.6µM*
CC(=O)N1CCC2(CC1)CC(=O)c1cc(OCC(=O)N3CCOCC3)ccc1O2	5.4%	i	7.3%	20.6µM*	i	2.6%
Cc1cc(Cl)ccc1OCC(=O)N1CCCN(C(=O)COc2ccc(Cl)cc2C)CC1	-28.1%	5.8µM*	?	-0.9%	?	-17.6%
O=C(Cc1ccc([N+](=O)[O-])cc1)N/N=C/c1cccnc1	7.7%	i	?	-5.5%	i	-1.2%
CCCCCCSc1ccc(-c2nc3cnccn3c2NC2CCCCC2)cc1	4.3%	?	.	.	?	0.8%
CCOC(=O)c1c(C)oc2nc(C)nc(NCCCN3CCN(c4ccccc4)CC3)c12	.	i	.	.	i	.
N#Cc1ccc(-c2csc(NC(=O)/C=C/c3cccs3)n2)cc1	-17.2%	i	?	-89.6%	i	-18.1%
Cc1ncsc1C(=O)NCc1ccc(N2CCCC2=O)cc1	0.6%	16.4µM*	-1.0%	-4.0%	i	6.4%
COC(=O)c1ccc(COc2ccccc2/C=C(\C#N)C(=O)Nc2ccc(C)cc2C)cc1	?	?	?	15.4%	i	23.3%
O=C(COC(=O)c1ccc(Cl)nc1)Nc1nnc(-c2ccccc2)o1	19.9%	14.6µM*	13.7%	-1.0%	i	6.1%
CCn1c(C(=O)NCCCc2ccccc2)cc2sccc21	-9.6%	?	13.5%	0.3%	i	2.3%
O=C(NC1CCCCC1)c1sc(N2CCOCC2)nc1-c1ccccc1	14.4%	i	5.8µM*	0.3%	i	15.1%
CC1(C)CC(NC(=O)CSc2ccccc2)CC(C)(C)N1	-1.9%	i	0.1%	0.7%	i	-0.5%
CCCOc1ccc(-c2nc(N3CCCCC3)c3ccccc3n2)cc1	.	i	.	.	i	.
O=C(COC(=O)C1CCC1)Nc1cc(S(=O)(=O)N2CCOCC2)ccc1Cl	1.6%	i	.	.	i	8.3%
SMILES	HT1080 IDH1KD tx	KB-V1 MDR tox	MCF10A rereplic	SW480 rereplic	KB-3-1 cytotox	HT1080-NT tox
COc1ccc(CCn2c(=N)c(C(=O)NC3CCCC3)cc3c(=O)n4ccccc4nc32)cc1	6.9%	i	20.6µM*	23.1µM*	i	-1.5%
CCOC(=O)c1[nH]c2ccc(OC)cc2c1NC(=S)N1CCN(c2ccc(F)cc2)CC1	-20.4%	i	4.8%	-6.3%	i	-18.1%
CCC(C(=O)N1CCC(C(N)=O)CC1)n1nc(C)n2c(cc3occc32)c1=O (configuration not stated)	11.0%	i	1.0%	-3.5%	i	0.2%
CCC(=O)N1CCc2cc(Br)cc(S(=O)(=O)N3CCC(C(=O)Nc4cccc(C)c4)CC3)c21	.	i	.	.	i	.
CC/C(C)=N/Nc1nc(-c2cc3cccc(OC)c3oc2=O)cs1	?	i	-19.5%	7.7%	i	?
Cc1ccc(C)c2c1CCC(=Cc1ccccc1[N+](=O)[O-])C2=O	0.0%	i	.	.	i	2.4%
OCC1OC(n2cnc3c(SCc4ccccc4)ncnc32)C(O)C1O (configuration not stated)	23.1µM*	?	?	0.1%	i	7.31µM*
O=C(NCc1ccc(N2CCCC2=O)cc1)Nc1cccc(Cl)c1	-23.7%	16.4µM*	?	?	i	-2.7%
CC1=Nc2cc(C(=O)O)ccc2Sc2c(C)ccc(C)c21	-26.9%	i	17.2%	-2.3%	i	-4.0%
CN(c1ccccc1)c1ccc(/C=N/N2CCOCC2)cc1	0.2%	i	15.3%	-6.7%	i	-0.6%
COC(=O)CCCn1c(C)cc(C(=O)CCl)c1C	?	i	?	?	i	20.6µM*
C=CCNC1=C2C[C@@H](C)C[C@H](OC)[C@H](O)[C@@H](C)/C=C(\C)[C@H](OC(N)=O)[C@@H](OC)/C=C\C=C(/C)C(=O)NC(=CC1=O)C2=O	.	.	0.0668µM*	2.9%	.	.
CC1=CC(C)(C)N(C(=O)CSc2nnc(-c3ccc(C)cc3)o2)c2ccc(C)cc21	-7.3%	8.2µM*	?	16.4%	?	-1.7%
CCN(CC)c1cc(C)c2cc(NC(=O)c3ccccc3OC)ccc2n1	?	?	?	?	18.4µM*!	?
O=C1OCCN1C(=O)[C@H]1[C@H](c2ccc([N+](=O)[O-])cc2)C(c2cccc(Cl)c2)=NN1c1ccc(Br)cc1	-28.7%	i	-3.2%	-6.7%	i	-12.4%
Cc1cccn2c(=O)c3cc(C(=O)NCCN4CCOCC4)n(C)c3nc12	21.3%	?	?	?	i	18.9%
CC1(C)CC(NC(=O)c2coc(=O)c(Br)c2)CC(C)(C)N1	4.9%	i	18.4µM*	?	16.4µM*	10.2%
CCC[N+](C)(C)c1ccc(/C=C/c2ccncc2)cc1	.	i	.	.	1.46µM*	.
CCN(CC)C(=O)Cc1cc(C(=O)O)c2ccccc2n1	3.0%	i	-3.7%	-2.4%	i	6.5%
COc1cc2c(c(OC)c1OC)-c1ccc(NCc3ccccc3)c(=O)cc1C(NC(C)=O)CC2 (configuration not stated)	2.31µM*	i	.	.	1.16µM*	3.66µM*
O=C(CN1CCC(n2nnc3cc(F)ccc32)CC1)NC1CCCCC1	3.1%	20.6µM*	16.2%	0.3%	i	1.0%
COc1ccc(Nc2nnc(SCC(=O)NC(=O)Nc3ccc4c(c3)OCCO4)s2)cc1	6.5%	i	13µM*	10.3µM*	i	9.5%
